Measured values published in PubChem BioAssay AID1117319 (Southern Research Institute, 2015).
Several values for one entry are separate records, joined by “and”; a condition that tells them apart may be missing. Equal entries are not always repeated. The whole screen tested about 260,000 compounds, of which about 1,500 (0.58%) were called active. Not shown: some 5% with an inconclusive outcome.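 Rule for the calls: active = inhibition above a set limit at one or more doses, reproduced on every date tested; inconclusive = results disagree between test dates, or hit never tested in dose response; inactive = the rest.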 Not all results are given here. Potency and affinity values are given separately.

target: Virion infectivity factor (Human immunodeficiency virus type 1 group M subtype B (isolate BH10)) + Virion infectivity factor (Human immunodeficiency virus type 1 group M subtype B (isolate BRU/LAI)) + Virion infectivity factor (Human immunodeficiency virus type 1 group M subtype B (isolate PCV12)) + Virion infectivity factor (Human immunodeficiency virus type 1 group M subtype B (isolate HXB2)) + DNA dC->dU-editing enzyme APOBEC-3G (Homo sapiens) (UniProt P69720+P69721+P69722+P69723+Q9HC16); test: inhibitors of Vif binding to APOBEC3G peptide, primary screen, biochemical, TR-FRET, GST-Vif 1-94, biotin-A3G peptide, dose response retest (AID 1117319); conditions: hits give high values;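 note: Vif residues 1-94 fused to GST binding biotinylated APOBEC3G peptide 110-148; 0% = full assay without inhibitor and 100% = GST in place of GST-Vif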

Structure (SMILES)	inhibition
Cc1ccc2cccc(SCC(=O)NCc3ccco3)c2n1	5.4% (inactive)
Cc1ccc(S(=O)(=O)N(C)c2ccc(C(=O)NCC(c3ccco3)N3CCCC3)cc2)cc1 (centres undefined)	-9.74% (inactive)
Cc1ccc(/C=C/C(=O)N2CCc3ccccc3C2)cc1	0% (inactive)
CC(C)(C)c1ccc(/C=C/C(=O)N2CCc3ccccc3C2)cc1	7.01% (inactive)
CC12CCC(=O)C=C1CCC1C2C(O)CC2(C)C1CCC2(O)C(=O)COC(=O)COCC(=O)O (centres undefined)	0.66% (inactive)
COc1ccccc1NC(=O)c1ccc(NC(=O)c2cc3c(s2)CCC3)cc1	-2.47% (inactive)
CNC(=O)COC(=O)c1cc2c(s1)CCCC2	0.25% (inactive)
Cc1c(/C=N/O)c2ccccn2c1C(=O)c1ccc(F)cc1	-0.95% (inactive)
CC(C)C1CC(C(F)(F)F)n2nc(C(=O)O)cc2N1 (centres undefined)	7.12% (inactive)
Cc1cc(C)nc(SCc2nnc(SCC(=O)Nc3nc(-c4ccccc4)cs3)n2C)n1	-21.4% (inactive)
Cc1ccc(N2CCN(c3ccc(C)cc3)C2c2cccnc2)cc1	-3.62% (inactive)
Cc1ccc(N2CCN(c3ccc(C)cc3)C2c2ccncc2)cc1	13.1% (inactive)
N#CCCN(C(=O)COC(=O)c1cc(S(=O)(=O)N2CCOCC2)ccc1Cl)c1ccc(F)cc1	-1.91% (inactive)
CC(=O)Nc1ccc2nc(NC(=O)CS(=O)(=O)c3ccccc3)sc2c1	5.59% (inactive)
Cc1[nH]c(=O)[nH]c(=O)c1S(=O)(=O)Nc1cccc(C(F)(F)F)c1	-6.82% (inactive)
Cc1ccc(NS(=O)(=O)c2c(C)[nH]c(=O)[nH]c2=O)cc1C	0.84% (inactive)
Cc1ccc(C)c2[nH]c(=O)c(CCNC(=O)c3cc4ccccc4o3)cc12	24.9% (inactive)
O=C(Cc1ccccc1)NC1CCN(C(=O)c2ccc([N+](=O)[O-])cc2)CC1	-1.3% (inactive)
CCOc1ccccc1CN1CCN(Cc2csc(C(C)=O)c2)CC1CCO (centres undefined)	3.88% (inactive)
Nc1nonc1C(=O)N/N=C/c1ccc(-c2cccc([N+](=O)[O-])c2)o1	-3.49% (inactive)
Cc1cc([N+](=O)[O-])c(C)cc1-c1ccc(/C=N/NC(=O)Cn2nnnc2N)o1	9.49% (inactive)
C=CCN1C(=O)C(CC(=O)Nc2ccc(C)cc2)SC1=Nc1c(C)n(C)n(-c2ccccc2)c1=O (centres undefined)	4.69% (inactive)
O=C(Cc1c(F)cccc1Cl)NCc1cccnc1	-4.5% (inactive)
CC(=O)Nc1ccc(OCC(O)CN2CCN(c3ccc(Cl)cc3)CC2)cc1 (centres undefined)	22.8% (inactive)

Structure (SMILES)	inhibition
CC1(C)NC(=O)N(CCSc2ccc(Cl)cc2)C1=O	-1.11% (inactive)
Cc1ccc(SCCCCN2C(=O)NC(C)(C)C2=O)cc1	-3.51% (inactive)
CCc1cccc(CC)c1NC(=O)C(NS(=O)(=O)c1cccs1)c1ccccc1 (centres undefined)	9.9% (inactive)
CCOC(=O)C1=C(COC(=O)c2ccc(Cl)nc2)NC(=O)NC1C (centres undefined)	5.43% (inactive)
CC1NC(=O)NC1CCCCC(=O)O (centres undefined)	3.51% (inactive)
O=C(O)CCCCCCCCCCC1CCC(O)C1O (centres undefined)	-4.99% (inactive)
CC(=O)N(c1ccccc1C)c1ccccc1C	-4.05% (inactive)
CSCCC(NC(=O)c1ccccc1)C(=O)NCCCSc1ccccc1 (centres undefined)	-3.49% (inactive)
O=C(CCC1CCCC1)NNC(=O)c1ccccc1O	-4.22% (inactive)
CC(C)NS(=O)(=O)c1ccc(OCC(=O)NCCC2=CCCCC2)cc1	2.83% (inactive)
COc1ccc(CCNC(=O)COc2ccc(S(=O)(=O)N3CCCC3)cc2)cc1	-4.34% (inactive)
Cc1nnc(SCC(=O)N2CCN(S(=O)(=O)c3ccccc3)CC2)s1	-8.25% (inactive)
CCc1ccc(/C=N/n2c(C3CCCCC3)n[nH]c2=S)cc1	-5.47% (inactive)
CC(C)(CO)NCc1cc(Br)ccc1OCc1ccccc1	-4.77% (inactive)
CCC1=NN2C(=N)/C(=C\c3ccc(OCCOc4ccc(NC(C)=O)cc4)c(OC)c3)C(=O)N=C2S1	-0.34% (inactive)
COc1ccc(OC)c(N)c1	14.5% (inactive)
COc1ccc(C(=O)c2ccc(OC)cc2O)c(O)c1	4.6% (inactive)
CCOC(=O)Cc1ncccc1C(=O)Nc1ccc(Oc2ccccc2)cc1	-1.5% (inactive)
COc1ccc(C(=O)NCc2nnc(SCC(=O)Nc3nc4ccc(C)cc4s3)o2)cc1OC	9% (inactive)
COc1ccc(C(=O)NCc2nnc(SCC(=O)Nc3nc4ccccc4s3)o2)cc1OC	0.33% (inactive)
Cc1ccc(CSc2nc3ccncc3n2CC(=O)Nc2cc(C)cc(C)c2)cc1	-48.6% (inactive)
Cc1sc2ncnc(NCc3ccco3)c2c1C	23.1% (inactive)
Cc1sc2ncnc(SCC(=O)NC(=O)NCc3ccco3)c2c1C	-3.92% (inactive)
COc1ccc2c(c1)CC(C1(O)C(=O)N(C)c3ccccc31)C2=O (centres undefined)	-5.17% (inactive)

Structure (SMILES)	inhibition
CC(=O)c1ccc(NC(=O)Nc2ccc3c(c2)nc(C)n3C)cc1	11.4% (inactive)
Cc1ccc(NC(=O)Nc2ccc3c(c2)nc(C)n3C)cc1	66.9% (inactive)
COc1ccc(NC(=O)CN(C)C(=O)CSc2nc3ccccc3s2)cc1	-0.85% (inactive)
Cc1ccccc1-n1nc2c(c1NC(=O)c1ccc(Br)o1)CSC2	17.6% (inactive)
Cc1ccc(-n2nc3c(c2NC(=O)c2ccc(Br)o2)CSC3)c(C)c1	17% (inactive)
COc1ccc(NC(=O)COC(=O)c2ccc(S(=O)(=O)N3CC(C)CC(C)C3)cc2)cc1OC (centres undefined)	0.85% (inactive)
CC(=O)Nc1ccc(S(=O)(=O)Nc2nc3ccccc3nc2Nc2ccc(O)cc2)cc1	-3.02% (inactive)
CC(=O)Nc1ccc(S(=O)(=O)Nc2nc3ccccc3nc2Nc2cccc(O)c2)cc1	6.78% (inactive)
CC(=O)Nc1ccc(S(=O)(=O)Nc2nc3ccccc3nc2Nc2ccc(S(N)(=O)=O)cc2)cc1	23.8% (inactive)
CC(=O)Nc1ccc(Nc2nc3ccccc3nc2NS(=O)(=O)c2ccccc2)cc1	17.2% (inactive)
Cc1ccc(NC(=O)CS(=O)(=O)c2c[nH]c3ccccc23)c(C)c1	-0.62% (inactive)
COCCNC(=S)N/N=C(\C)CCc1ccc2c(c1)OCO2	3.32% (inactive)
CC(=O)c1ccc(NC(=S)NC(=O)/C=C/c2ccco2)cc1	9.46% (inactive)
Cc1cc(NC(=O)/C=C/c2ccco2)ccc1NC(=O)c1ccccc1	11.7% (inactive)
COc1ccc(/C=C/C(=O)NNC(=O)c2cc(C)oc2C)cc1	1.71% (inactive)
O=C(/C=C/c1ccco1)Nc1ccccc1C(=O)Nc1cccc(C(=O)O)c1	30.8% (inactive)
Cc1cc(C(=O)NNC(=O)/C=C/c2ccccc2Cl)c(C)o1	-12.6% (inactive)
O=C(/C=C/c1ccco1)NC(=S)Nc1ccccc1	10.3% (inactive)
COc1cccc(NC(=S)NC(=O)/C=C/c2ccco2)c1	28.1% (inactive)
Cc1ccc(O)c(NC(=S)NC(=O)/C=C/c2ccco2)c1	-4.52% (inactive)
COc1cc(OC)cc(C(=O)NCC(=O)OCc2nc3ccccc3s2)c1	5.21% (inactive)
COC(=O)C(NC(=O)c1ccccc1)(Nc1cc(C)cc(C)n1)C(F)(F)F (centres undefined)	-5.13% (inactive)
COc1ccc(CN2C(=O)C(CC(=O)NCCCCc3ccccc3)CC(C(=O)N(C(C)C)C(C)C)=C2C)cc1 (centres undefined)	6.93% (inactive)
CN(Cc1ccccc1)C(=O)CCC(=O)N(C)Cc1ccccc1	0.41% (inactive)

Structure (SMILES)	inhibition
C=CCNc1nc2c(c(=O)[nH]c(=O)n2C)n1Cc1cccc(C)c1	-3.73% (inactive)
CCN(CC)CCOC(=O)c1ccc(NC(=O)COc2cc(=O)n(CC)c3ccccc23)cc1	3.06% (inactive) and 4.99% (inactive)
COCCCN1C(=O)c2ccc(C(=O)NCc3ccco3)cc2C1=O	1.46% (inactive)
O=C(/C=C/c1ccco1)NC(=S)Nc1cc(C(F)(F)F)ccc1N1CCOCC1	31.6% (inactive)
CC(C)C(=O)N1CCN(c2ccccc2NC(=S)NC(=O)/C=C/c2ccco2)CC1	4.53% (inactive)
CS(=O)(=O)N(CCC#N)Cc1ccc(C=O)o1	-8.77% (inactive)
CS(=O)(=O)N(CCC#N)Cc1ccc(/C=C2\C(=O)Nc3ccccc32)o1	-11% (inactive)
Cc1ccc(Sc2ccc(/C=C3/C(=O)NN(c4ccccc4)C3=O)o2)cc1	22.1% (inactive)
CS(=O)(=O)N(CCC#N)Cc1ccco1	0.4% (inactive)
COc1cc2c(cc1OC)CN(C(=O)c1cc3ccccc3oc1=O)CC2	1.51% (inactive)
Cc1ccc(S(=O)(=O)N2CCC[C@H]2C(=O)OCCN2C(=O)c3ccccc3C2=O)cc1	-7.91% (inactive)
COC(=O)CN(C(=S)Nc1ccccc1)C1CC(=O)N(c2ccc(OC)cc2)C1=O (centres undefined)	-1.92% (inactive)
Cc1cccc(NC(=O)C2CC(=O)NC(Nc3nc4ccccc4s3)=N2)c1 (centres undefined)	11.6% (inactive)
O=C(COc1ccccc1)N1CCN(C(=O)c2cccs2)CC1	17.7% (inactive)
C=CCc1cc(/C=C/c2nc(O)c([N+](=O)[O-])c(=O)[nH]2)cc(OC)c1O	15% (inactive)
Cc1cccc(NC(=S)NC(=O)C(c2ccccc2)c2ccccc2)n1	-6.56% (inactive)
CCOC(=O)c1c(C)oc2c1C(=O)c1ccccc1C2=O	6.8% (inactive)
CCOc1ccc2noc3c2c1C(=O)c1ccccc1-3	31.7% (inactive)
CN1C(=O)S/C(=C/c2cccn2-c2cccc(C(=O)O)c2)C1=O	6.22% (inactive)
Cc1ccc(NC(=O)CN2C(=O)S/C(=C\c3cccn3-c3cccc(C(=O)O)c3)C2=O)cc1C	-0.87% (inactive)
Cc1cccc(C)c1NC(=O)CN1C(=O)S/C(=C\c2cccn2-c2cccc(C(=O)O)c2)C1=O	6.97% (inactive)
Cc1ccccc1NC(=O)CN1C(=O)S/C(=C\c2cccn2-c2cccc(C(=O)O)c2)C1=O	31.2% (inactive)
